About 83,000 compounds went through this panel and 20% of them were active in at least one assay; those are over-represented in the sample as a whole.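 How to read the values: 0–100, growth inhibition (40 = 60% inhibited); 0, no net growth; -100 to 0, cell death (-40 = 40% of starting cells died; -100 = all dead).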 A number with no mark means an inactive call. The source made the active and inactive calls. Rule for the calls: active = growth percent below 10; inactive = the rest.
Tested on: HL-60(TB) leukemia
Assay: NCI-60 one-dose screen, 48 h (100 = growth as untreated, 0 = no growth, -100 = all killed)
Details: 10 µM unless noted

SMILES | growth
NS(=O)(=O)c1ccc(Nc2nc(N/N=C/C=C/c3ccccc3)nc(Nc3ccccc3)n2)cc1 | 38.6%
CC(C)(C)Nc1nc2c(OCCc3ccccc3)cccn2c1-c1ccc(O)cc1 | -9.89% (active)
C=C(C)C(=O)O[C@H]1C[C@@]2(C)OC(=CC2=O)[C@H](C)[C@H](O)[C@H]2OC(=O)C(=C)[C@@H]21 | 14.3%
O=C1c2c(c3c4cccnc4[nH]c3c3ccc4ccccc4c23)C(=O)N1CCO | 97.1%
CCCn1cnc2c(c1=N)C(c1ccc(F)cc1)c1sc3c(C)cccc3c1O2 (stereo unspecified) | -30.2% (active)
CCCCCCNC(=O)Oc1ccc(/C(=C(/C)c2ccc(OC)cc2)c2ccc(OCCN3CCCC3)cc2)cc1 | 50.7%
